# Data: the supplement of paper PMC6555819
# What was measured:
# Assay in all cases: PBM binding z-score (relative to random genomic background probes); higher = stronger binding; sequences stand for … in GC…GCGATTGACAGCGTAGAATGAAGG
# [1] = tested on: FXR:RXRa (NR concentration 270 nM, RXRa partner concentration 90 nM)
# Procedure, shortened: (§1)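 Binding z-scores were set against random background probes. The data came from custom Agilent 4×180K protein-binding microarrays carrying double-stranded probes with 34-nt variable regions, incubated 1 h with ligand-free nuclear receptor dimers. Partner-specific antibodies detected binding, and scanned fluorescence was regression-normalized.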
# [2] = tested on: LXRa:RXRa (NR concentration 270 nM, RXRa partner concentration 90 nM)
# Procedure, shortened: as §1
# [3] = tested on: LXRa homodimer (NR concentration 270 nM)
# Procedure, shortened: as §1
# [4] = tested on: LXRb:RXRa (NR concentration 270 nM, RXRa partner concentration 90 nM)
# Procedure, shortened: as §1
# [5] = tested on: LXRb homodimer (NR concentration 270 nM)
# Procedure, shortened: as §1
# [6] = tested on: PPARa:RXRa (NR concentration 270 nM, RXRa partner concentration 90 nM)
# Procedure, shortened: as §1
# [7] = tested on: PPARg:RXRa (NR concentration 180 nM, RXRa partner concentration 90 nM)
# Procedure, shortened: as §1
# [8] = tested on: PPARg:RXRa 270nM:90nM, anti-RXR (NR concentration 270 nM, RXRa partner concentration 90 nM)
# Procedure, shortened: as §1
# [9] = tested on: PPARg:RXRa 30nM:10nM, anti-RXR (NR concentration 30 nM, RXRa partner concentration 10 nM)
# Procedure, shortened: as §1
# [10] = tested on: PPARg:RXRa 90nM:30nM, anti-RXR (NR concentration 90 nM, RXRa partner concentration 30 nM)
# Procedure, shortened: as §1
# [11] = tested on: PPARg:RXRa DBDmut IVT, anti-RXR (DBD mutation: RXRa K156A/R161A, NR concentration 270 nM, RXRa partner concentration 90 nM)
# Procedure, shortened: as §1
# [12] = tested on: PPARg:RXRa IVT, anti-PPARg (NR concentration 270 nM, RXRa partner concentration 90 nM)
# Procedure, shortened: as §1
# [13] = tested on: PPARg DBDmut:RXRa IVT, anti-PPARg (DBD mutation: PPARg1 K132A/R137A, NR concentration 270 nM, RXRa partner concentration 90 nM)
# Procedure, shortened: as §1
# [14] = tested on: PPARg DBDmut IVT, anti-PPARg (DBD mutation: PPARg1 K132A/R137A, NR concentration 270 nM)
# Procedure, shortened: as §1
# [15] = tested on: PPARg homodimer (NR concentration 180 nM)
# Procedure, shortened: as §1
# [16] = tested on: PXR:RXRa (NR concentration 270 nM, RXRa partner concentration 90 nM)
# Procedure, shortened: as §1
# [17] = tested on: PXR homodimer (NR concentration 270 nM)
# Procedure, shortened: as §1
# [18] = tested on: RARa:RXR (NR concentration 270 nM, RXRa partner concentration 90 nM)
# Procedure, shortened: as §1
# [19] = tested on: RARa homodimer (NR concentration 270 nM)
# Procedure, shortened: as §1
# [20] = tested on: RARb:RXRa (NR concentration 270 nM, RXRa partner concentration 90 nM)
# Procedure, shortened: as §1
Sequence,PBM binding z-score [1],PBM binding z-score [2],PBM binding z-score [3],PBM binding z-score [4],PBM binding z-score [5],PBM binding z-score [6],PBM binding z-score [7],PBM binding z-score [8],PBM binding z-score [9],PBM binding z-score [10],PBM binding z-score [11],PBM binding z-score [12],PBM binding z-score [13],PBM binding z-score [14],PBM binding z-score [15],PBM binding z-score [16],PBM binding z-score [17],PBM binding z-score [18],PBM binding z-score [19],PBM binding z-score [20]
TATACAGGGTCAAAGGCCAGATTACGAATGTCGA,7.37,6.22,2.78,4.95,2.24,6.15,8,7.46,5.15,7.09,2.17,4.84,2.19,3.09,2.87,4.54,0.853,6.01,1.67,4.43
TAGCCTAGGTCAATGGGCCAGTATAGTACGCATC,3.09,2.16,-0.016,1.51,-0.146,3.27,2.95,2.83,0.834,1.67,1.98,3.19,-0.338,-0.429,0.9,0.686,-0.285,1.56,0.0956,3.67
CAAACTAGGTCACCGGAAGGTCAAAGTGCGCATG,6.51,6.25,5.26,5.66,1.52,6.36,9.79,7.84,5.91,7.97,8.63,8.94,1.75,1.74,7.29,6.12,1.81,7.59,2.46,5.39
GCTGCTAGGTCAACTGATGGTCAGCCAAAGCTCG,3.81,3.1,0.159,2.08,0.187,3.65,2.88,2.91,0.226,1.68,4.84,3.92,0.564,-0.45,1.57,1.39,-0.698,2.93,-0.0572,4.27
GCTTGTTGATCAAGGTTAAGAAAGACTAAGCTAA,-0.091,0.792,-0.456,0.239,-0.437,1.09,-0.203,0.401,-0.0921,0.472,0.197,0.134,0.234,-0.0505,-0.0187,0.387,-0.694,0.658,0.254,0.66
AGAACGAGGGCACGCTGAGTTGATAGCTGAGTAG,0.863,0.607,-0.912,0.017,-0.95,2.18,2.08,1.87,0.18,1.06,4.41,3.75,0.643,0.101,0.829,1.57,0.136,1,-0.945,2.57
GCGTATAGGTAATACAAGGTGAAAGTCCGATTGT,1.84,2.57,0.196,0.896,-0.616,1.37,0.763,0.855,0.307,0.925,1.36,1.33,0.339,-0.802,0.129,0.699,-0.0902,1.12,0.521,0.576
CAAACTAAGTCAAAGGTCAAAGTCGAGCCAACCA,6.46,6.42,5.19,6.08,2.84,6.84,11.4,10.3,11.8,12.2,3.49,6.79,1.69,2.86,5.3,6.14,2.15,7.85,3.31,4.95
GCTAGCAGGCCATTTGGCTCACTCAATGACGGGC,-0.798,-0.75,-0.83,-1.31,-1.31,-0.645,0.277,-0.576,-0.918,-0.656,0.892,-0.288,-1.29,-1.19,-1.62,-1.01,-0.87,-0.778,-0.899,-0.0959
ACAGACAGGTGATGAACGTAACTCAGGCTATCAT,-0.0915,-0.174,0.0611,-0.231,-0.49,-0.156,0.922,-0.0111,0.477,-0.194,-0.0291,0.144,0.839,0.504,-0.201,-0.104,0.276,-0.047,0.235,-0.0365
TCGAGTAGGTTACCAATGGGGCATTGAGCTTTCT,0.162,1.38,-0.99,0.479,-1.11,0.992,0.256,1.26,1.03,1.16,3.4,2.69,-0.293,-0.233,-0.0976,0.039,-0.707,0.00376,-0.988,0.917
CGGACTAGGTCAGAACAGGACAGTGAAGGATGAT,1.12,0.71,-0.0673,0.176,-0.579,2.36,4.2,3.5,1.01,2.58,6.67,6.53,3.25,1.13,1.57,0.748,0.281,0.846,0.0596,2.68
CCTACCAGGCCAATCTGGGTCACTCAAGGCTTGA,1.15,1.52,0.0755,1.01,-0.051,2.92,2.3,2.4,-0.0148,1.57,3.85,5.15,-0.114,-1.08,1.37,1.39,0.0886,1.66,0.203,1.71
TCTTGTCGATCAACAGGAGGTTAAGAAAGATCGA,0.21,0.937,0.145,0.977,-0.356,1.11,-0.231,0.969,1.86,1.64,0.771,0.105,-0.14,-0.175,-0.727,0.727,-0.0541,0.726,0.067,0.397
GCGACTGGGGCAAAGCAGGTTCCCATAAGGTTGG,-0.34,-0.649,-0.593,-0.596,-1.21,0.522,0.609,0.847,-0.583,0.203,3.87,2.9,-1.3,-1.28,-0.328,-0.524,-0.517,-0.168,-1.06,0.44
TGTTAAAGTTCAAAGGTAACGTAAGTATCCACAC,6.98,6.1,5.38,4.53,2.3,5.47,7.2,6.84,4.03,6.36,0.162,3.26,2.15,2.02,3.98,5.77,4.11,6.35,1.41,4.93
CCATACGGGTCACTCCAGGTTATAGCATCGGAGT,4.55,7.37,1.79,5.15,0.265,4.18,3.46,3.28,1.27,2.68,1.6,3.66,-0.54,0.0685,1.66,4.94,0.464,3.54,0.63,3.54
CCAGACACGTGAGAAGGTAACTCAGCCTCGATTA,-0.22,-0.083,-0.348,-0.3,-0.11,-0.534,0.37,-0.804,-0.82,-0.704,-0.227,-0.531,-0.51,-0.51,0.168,-0.212,0.145,-0.206,0.356,-0.318
CCTACTGGGCCAAGGTCATTGAACAGTCAAAGCA,3.08,3.2,0.814,3,-0.34,4.19,4.25,4.55,1.68,3.73,3.68,4.69,-0.3,-0.825,1.5,3.32,0.99,3.5,-0.309,3.5
CCATACAGGTGAGAAGGTAACTCAGCCTCGATTA,0.317,0.251,0.308,0.309,-0.0623,1.01,1.03,1.68,0.288,1.26,2.08,1.63,0.397,0.148,0.629,0.166,0.14,0.725,1.02,0.628
CCTCGGAGGACAGAAGGTCAGAGCTGTCCGCTTT,1.38,1.63,-0.0944,1.03,-0.587,1.84,-0.203,0.708,-0.69,-0.00592,0.195,-0.199,-1.36,-1.28,1.06,1.35,-0.13,1.93,0.441,2.89
GCTTGTAGATCAAGGTTAAGGAAGACTAAGCTAA,0.0551,0.428,-0.182,0.363,-0.628,1.68,1.05,2.33,0.604,1.48,1.33,1.17,-0.221,0.338,0.301,0.301,-0.237,0.84,-0.272,0.798
CCTACTGGGCCAAGGGTCATTGATTCCAATGCTC,2.79,2.59,0.211,2.63,-0.578,5.27,10.2,9.04,8.43,10.2,3.29,5.63,0.63,-0.667,1.67,3.15,-0.275,3.87,0.1,3.06
CGTCCAATGTCAGAGAGGTCAGTGAATGCCGAGT,2.31,2.29,1.37,2.24,0.168,2.69,0.78,1.62,0.224,1.18,0.575,1.22,-0.469,-0.584,3.15,3.48,2.28,3.16,1.47,3.42
TCTAGTAGATCAAGCAGGTTAAGAAAGCCTGAGT,-0.193,-0.025,-0.279,0.194,-0.909,0.517,-0.406,1.3,2.82,1.92,1.47,0.398,-0.251,-0.0304,0.0496,0.277,-0.142,0.334,-0.0896,-0.149
TAGTCTAGGTCAGATCGGGCCAGTATACGCTATA,1.81,1.91,0.186,1.13,1.4,2.38,2.36,2.4,0.965,1.92,4.19,4.5,1.78,1.67,1.18,1.33,-0.0787,1.54,-0.273,3.25
CCTACTGGGCCAAAATGGTCATTGATGCCGATAA,-0.236,-0.291,-0.317,-0.55,-0.875,0.318,0.666,0.897,-0.124,0.804,2.55,2.95,-0.67,-0.0275,0.212,-0.439,-0.289,0.45,0.0345,0.172
TCTTGTAGATCCGCAGGTTAAGAAAGCTGGCCAA,0.144,0.322,-0.25,0.303,-0.333,0.634,-0.592,1.34,2.55,1.87,1.29,-0.0295,0.383,-0.621,-0.223,0.161,-1.09,0.597,-0.725,0.136
ACTAGCAGGCCAAGGGTCACGCAAGATTAGTCCG,3.81,3.6,0.279,3.53,-0.566,5.24,9.04,7.85,7.41,7.99,1.52,4.53,0.585,-0.153,2.62,4.25,-0.0194,5.33,0.787,4.2
